# An excerpt weighted towards active compounds, which were near 1.8% of everything screened.
# LYPLA2 inh: LYPLA2 (human) inhibition in PME1 counter-screen; AID 2177; 320,000 tested, 0.38% active; inhibition, % at 5.9 µM; recombinant LYPLA2, FP-Rh probe fluorescence polarization;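 active = inhibition above the screen-wide mean plus 3 SD, limit set per campaign, cut at about 26% in these data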;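 note: 0% = LYPLA2 with DMSO and 100% = wells lacking LYPLA2 enzyme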
# Target sequence (O95372 whole entry, looked up): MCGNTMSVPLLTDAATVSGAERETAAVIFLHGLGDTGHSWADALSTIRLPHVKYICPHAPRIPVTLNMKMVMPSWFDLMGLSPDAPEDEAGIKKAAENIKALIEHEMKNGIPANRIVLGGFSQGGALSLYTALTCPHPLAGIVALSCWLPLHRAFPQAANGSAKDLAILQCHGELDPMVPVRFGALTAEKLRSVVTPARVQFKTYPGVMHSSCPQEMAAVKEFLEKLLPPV
# PME-1 primary: blocks human protein phosphatase methylesterase 1 | recombinant PME-1, FP-Rh probe fluorescence polarization | inhibition, % at 5.9 µM | 320,000 tested, 0.53% active | AID 2130;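 active = inhibition above the campaign mean of all compounds plus 3 SD, cut at about 26% in these data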;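 note: competitive labeling of PME-1 active site by serine hydrolase directed probe; 0% = PME-1 with DMSO and 100% = wells lacking PME-1 enzyme; inhibitors block probe labeling so polarization falls and inhibition rises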
# LYPLA1 inh: counter-screen for PME1 inhibitors: inhibitors of human LYPLA1. recombinant LYPLA1, FP-Rh probe fluorescence polarization. O75608. 320,000 tested, 0.16% active. AID 2174. inhibition, % at 5.9 µM;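 active = inhibition above the mean of all tested compounds plus 3 SD, set per campaign, cut at about 14% in these data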;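 note: inhibitors block serine hydrolase probe labeling of LYPLA1 so polarization falls; 0% = enzyme with DMSO and 100% = wells lacking LYPLA1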
# Target sequence (O75608 whole entry, looked up): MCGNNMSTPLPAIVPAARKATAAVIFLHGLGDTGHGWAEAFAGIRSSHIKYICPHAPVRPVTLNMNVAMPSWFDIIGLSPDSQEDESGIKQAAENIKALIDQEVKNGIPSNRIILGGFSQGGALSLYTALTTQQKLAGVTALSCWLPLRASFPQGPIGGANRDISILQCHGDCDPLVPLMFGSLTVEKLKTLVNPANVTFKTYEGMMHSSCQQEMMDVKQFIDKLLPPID
# Fam108B counter: counter-screen for RBBP9 inhibitors: inhibitors of mouse Fam108B; 300,000 tested, 0.33% active; recombinant Fam108B, FP-Rh probe fluorescence polarization; inhibition, % at 9.51 µM;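 active = inhibition above the screen mean inhibition plus 3 SD, computed separately per campaign, cut at about 18% in these data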;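 note: inhibitors lower polarization as less probe binds the enzyme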
# PP1 inh: blocks human PP1-alpha phosphatase, a PP5 counter-screen; 320,000 tested, 0.9% active; P62136; inhibition, % at 6.7 µM; purified PP1alpha, OMFP fluorescence;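 active = inhibition above the mean inhibition of all tested compounds plus 3 SD, computed separately for each screening campaign, cut at about 15% in these data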
# PP5 inh: PP5 (human) phosphatase inhibition | P53041 | purified PP5c, OMFP substrate fluorescence | inhibition, % at 6.7 µM | 320,000 tested, 0.18% active;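 active = inhibition above the campaign's mean inhibition across all tested compounds plus 3 SD, cut at about 9.5% in these data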;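 note: 0% = DMSO only and 100% = 100 µM cantharidin control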
# LYPLA2 conf: counter-screen for PME1 inhibitors: confirmation of human LYPLA2 inhibitors | 1,100 tested, 72% active | recombinant LYPLA2, FP-Rh probe fluorescence polarization | shares compounds with LYPLA2 inh | inhibition, % at 5.9 µM | AID 2232;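 active = mean inhibition across replicates above the hit cutoff set in the primary screen, cut at about 26% in these data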;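 note: blocked labeling of the enzyme by serine hydrolase FP-Rh probe lowers polarization; 0% = enzyme with DMSO and 100% = wells lacking LYPLA2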
# LYPLA2 gel ABPP: blocks human acyl-protein thioesterase 2 in gel ABPP; shares compounds with LYPLA2 inh; rhLYPLA2 in mouse brain proteome, gel ABPP FP-Rh; inhibition, % at 20 µM; 150 tested, 30% active; AID 652029;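 active = inhibition of LYPLA2 enzyme probe labeling above about 50%, limit read from the data; inactive = inhibition below that limit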;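 note: loss of FP-Rh probe labeling of the LYPLA2 gel band measured as band density; 0% = DMSO only control band and 100% = blank gel background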
# Numbers without * were called inactive; x = no result shown.
SMILES,LYPLA2 inh,PME-1 primary,LYPLA1 inh,Fam108B counter,PP1 inh,PP5 inh,LYPLA2 conf,others
COc1ccc2oc(C(=O)Nc3ccc(S(=O)(=O)N(C)C4CCN(C)CC4)cc3)c(C)c2c1,-12,1,-8,-3,-1,-2,x,
NNC(=O)c1oc2nc(-c3ccccc3)cc(-c3ccccc3)c2c1N,32*,5,-1,7,-1,3,9,
Cc1ccc(C(=O)Nc2ccc(N3CCN(C(=O)c4cccs4)CC3)cc2)c(Cl)c1,47*,-2,5,3,-2,-6,46*,
COc1ccccc1-n1cc(C(=O)NCC(=O)N2CCN(c3ccccc3)CC2)c2ccccc2c1=O,37*,0,4,-1,-4,3,27*,
CCCCCCC(=O)N1CCCC(c2nc(-c3cccc(OC)c3)no2)C1 (stereo unspecified),27*,9,12,-3,2,4,23,
COc1ccc(Cl)cc1C(=O)OCC(=O)c1ccc[nH]1,-10,5,-3,x,-1,-1,x,
Cc1nc([N+](=O)[O-])cn1CC(=O)Nc1ccc([N+](=O)[O-])cc1,33*,1,0,3,-5,0,41*,
CCO[C@@H]1OC(C(=O)N2CCOCC2)=C[C@H](c2cn(C(C)=O)c3ccccc23)[C@H]1CCCO,2,1,1,2,6,5,x,
COc1ccc(N2CCN(C(=O)COC(=O)c3ccc(-n4nc(C)cc4C)cc3)CC2)cc1,43*,0,7,x,-7,1,40*,
CCCCc1cc(=O)oc2cc(OCC(=O)Nc3cccnc3)c(Cl)cc12,28*,3,3,0,-6,-1,14,
N#Cc1ccc(COC(=O)c2cnc3ccccc3n2)cc1,27*,6,2,-1,2,2,27*,
O=C(O)CCCCCN1C(=O)/C(=C\c2cn(-c3ccccc3)nc2-c2cccs2)SC1=S,4,-2,5,-8,1,2,x,
Cc1cc(C)c(OCC(=O)Nc2nc(-c3ccccn3)cs2)c(C)c1,-4,-11,-7,-3,11,6,x,
O=C1NC(Cc2c[nH]c3ccccc23)C(=O)N1Cc1ccccc1 (stereo unspecified),-1,2,0,2,2,1,x,
Cc1c(NC(=O)C(C)Sc2nc(N)cc(=O)[nH]2)c(=O)n(-c2ccccc2)n1C (stereo unspecified),4,3,3,x,-7,2,x,
O=C1c2cccc3cccc(c23)C(=O)N1c1nccs1,4,-9,-1,-1,-1,3,x,
Cc1onc(-c2ccccc2Cl)c1C(=O)Nc1nnc(-c2ccc(F)cc2)s1,53*,-11,-3,-4,2,-4,3,
N#Cc1cc(O)c(-n2nnc3ccccc32)cc1C#N,3,-1,2,-3,-4,0,x,
CC(NCC(=O)Nc1cc(S(=O)(=O)N2CCOCC2)ccc1N1CCOCC1)c1ccco1 (stereo unspecified),-4,5,-3,x,-1,-1,x,
O=C(Nc1ncn[nH]1)c1cc(S(=O)(=O)Nc2ccc(Cl)cc2)ccc1Cl,3,0,-2,1,3,2,x,
CNC(=O)CC1C(=O)N(c2ccc(OC)cc2)C(=S)N1NC(=O)c1cccc(F)c1 (stereo unspecified),4,-3,3,1,0,2,x,
COCCCN(C(=O)CCOc1ccccc1C)c1c(N)n(Cc2ccccc2)c(=O)[nH]c1=O,5,0,2,0,-1,2,x,
COc1cc(C(=O)NCCc2ccc(F)cc2)ccc1OCC(=O)N1CCOCC1,9,-9,7,-1,-5,-1,x,
CC(OC(=O)c1ccc(NC(=O)CC#N)cc1)C(=O)Nc1nc(-c2ccccc2)cs1 (stereo unspecified),-45,-21,-20,-12,10,4,x,
CC(=O)Nc1cccc(C(=O)OC(C)C(=O)N2CCc3ccccc32)c1 (stereo unspecified),28*,6,0,0,-1,-1,28*,
CN(C(=O)COc1ccc([N+](=O)[O-])cc1)C1CCS(=O)(=O)C1 (stereo unspecified),31*,-5,1,4,-5,-2,7,
O=C(Nc1ccc(Oc2ccccc2)cc1)C1CCN(c2c3c(nc4ncnn24)CCC3)CC1,28*,-1,-2,-1,10,1,22,

# Screens (PubChem)
